OvCa metastasis = blocks SKOV3ip1 adhesion and invasion in omental model; hit rate 0.1% among 46,000; AID 1963576; Potency, µM (doses to about 45.8 µM), inactives show at the highest dose activity change, negative = inhibition, hits mostly inhibitors; SKOV3ip1-GFP adhesion/invasion on 3D omental model, fluorescence;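 further: plate controls were DMSO wells for no effect and tomatine positive control wells for full effect; nearly all actives have a fitted effect of over 65% in size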
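qHTS, 4-pt dose (0.36-46 umol/L); SKOV3ip1-GFP, 1,200 cells/well, no FBS; primary omental fibroblast/mesothelial co-culture 48 h pre-grown; 2 h RT + 16 h 37 C; PBS wash, 4% PFA; GFP count 488/509 nm.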
p53null 39C tox = selectivity test: cytotoxicity in p53 null cells, nonpermissive temperature. hit rate 0.97% among 55,000. Potency, µM (highest dose often 46.1 µM), without a hit: at the top dose activity, negative = cell killing, usual class: cytotoxic. H1299 p53-null (neo) cells, 39C, ATPlite viability, 24 h;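 further: 0% = DMSO only and -100% = full killing by 100 µM tamoxifen; nearly all actives have a fitted effect of over 50% in size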
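Luminescent ATP signal reported cell survival after H1299 lines (neo, p53 null; or p53 A138V) received up to 46 uM compound and 24 hr incubation at 39C.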
p53null 32C tox = p53 null cell cytotoxicity, permissive temperature. H1299-neo p53 null cells, ATP luminescence, 24 h, 32C. Potency, µM (series often up to 46.1 µM), without a hit: at the top dose activity change, negative = cytotoxicity, usual class: cytotoxic. hit rate 0.62% among 55,000;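 further: 0% = DMSO only and -100% = full killing by 100 µM tamoxifen; nearly all actives have a fitted effect of over 55% in size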
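ATP-content luminescence in p53-null H1299-neo cells after 24 h compound exposure (up to 46 uM) at 32C permissive temperature; 0% and 100% killing set by DMSO and 100 uM tamoxifen; Hill-equation AC50.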
S16 viability = cytotoxicity in S16 Pmp22-F2sN Schwann cells; hit rate 0.48% among 43,000; Potency, µM (top dose mostly 57.5 µM), for inactives: top-dose activity change, negative = cytotoxicity, usual class: cytotoxic; S16 Pmp22-F2sN Schwann cells viability, CellTiter-Glo, 24 h; further: nearly all actives have a fitted effect of over 65% in size
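Used to flag compounds lowering reporter output through toxicity, this quantitative HTS measures ATP-based CellTiter-Glo luminescence in S16 Pmp22-F2sN Schwann cells after 24 h compound exposure at 37C.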
PMP22 txn prim = modulators of PMP22 gene transcription in S16 Schwann cells; hit rate 2% among 43,000; Potency, µM (doses to about 57.5 µM), without a hit: top-dose activity change, negative = inhibition, actives largely listed as inhibitors; S16 Pmp22-F2sN Schwann cells (luciferase reporters placed in the Pmp22 gene), FLuc/NLuc coincidence luminescence, 24 h; AID 1508649; active means clear falling dose curves in both reporters; inconclusive means both reporters move, but less clearly or upward; inactive means either reporter flat; the % is the NLuc reporter signal
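S16 Schwann cells carrying FLuc/NLuc coincidence reporter in the Pmp22 3' UTR treated with compound 24 h at 37C; FLuc then NLuc luminescence read sequentially by dual-luciferase reagents.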
pS6 MEF inh = reduces mTORC1 signaling in Tsc2 and p53 null MEF cells; Tsc2-/- p53-/- MEF, phospho-rpS6 immunofluorescence/PI, 24 h; Potency, µM (highest dose often 38.3 µM), inactives show at the highest dose activity change, negative = inhibition, usual class: inhibitors; hit rate 0.78% among 44,000; AID 493208;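 further: plate controls were DMSO for no effect and rapamycin for full effect; nearly all actives have a fitted effect of over 50% in size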
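Tsc2-/-, p53-/- mouse embryonic fibroblasts (empty-vector line) exposed to compound 24 hrs at 37 C, fixed, immunostained for phospho-rpS6 and counterstained with propidium iodide. Acumen laser scanning gives % positive cells from Alexa 488/PI ratio, thresholded using 7.5 nM rapamycin; PI count gives viability.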
Active calls of the source: *; i = inactive; u = inconclusive; x = no result shown. Rows were chosen to be rich in hits. Some 3.1% of all compounds tested hit in one or more screens of this group. Unless noted, the call rests on the fitted dose curve; in most records, active means well fitted curve in the direction sought with a large enough effect; inconclusive means small, poorly fitted or top-dose-only effect, or another doubt; inactive means no such curve, though single readings can be large; an effect the other way counts as inactive or inconclusive. Unless noted, on the % scale 0 is the no-effect control and ±100 the full control effect; potency means the concentration at half of the fitted maximal effect.

SMILES | OvCa metastasis | p53null 39C tox | p53null 32C tox | S16 viability | PMP22 txn prim | pS6 MEF inh
CCOc1ccccc1N1CC(c2nc3ccccc3n2CCCCOc2cc(C)ccc2C)CC1=O (configuration not stated) | -2% | 13µM* | u | 12% | -24% | -11%
CSc1cccc(Nc2cc(C(=O)NCCc3ccc(Cl)cc3)c3ccccc3n2)c1 | i | u | -8% | -25% | u | -8%
COc1ccc(NC(=O)c2c(C)oc3ccc(O)c(CN4CCCC(C)C4)c23)cc1 (configuration not stated) | 3% | -13% | -5% | x | x | u
Cc1ccc(-c2c(C)n3c4c(=O)n(C)c(=O)n(C)c4nc3n2CCCO)cc1 | 10% | -12% | -6% | 32µM* | u | -5%
CC(=O)Nc1ccc(NC(=O)c2oc3ccc4c(c3c2C)C(=O)CC(C)(C)O4)cc1 | i | 3.2µM* | 4µM* | u | u | -2%
Cc1ccn2c(Nc3ccc(C(C)C)cc3)c(-c3cccnc3)nc2c1 | 0% | 21% | 34% | u | u | -2%
CC(C)c1ccc(NC(=O)CSC2=Nc3ccccc3C3=NC(CCC(=O)NCc4ccc(F)cc4)C(=O)N23)cc1 (configuration not stated) | 2% | 86% | 16% | 28µM* | u | u
Cc1ccc(-c2cc(C(=O)NC(C)c3ccccc3)c3ccccc3n2)cc1C (configuration not stated) | 4% | 16% | -13% | -2% | 10% | 15%
Cc1ccc(NC(=O)N2CCN(c3ccc(Cl)c(Cl)c3)CC2)cc1 | -3% | u | 5% | -30% | u | -20%
Cc1ccccc1C(=O)Nc1ccc(C(=O)N2CCCC(O)c3cc(Cl)ccc32)c(C)c1 (configuration not stated) | 5% | x | x | x | x | x
Cc1cc(C)c(NC(=O)C2CCN(c3nc4ccccc4n4cccc34)CC2)c(C)c1 | -4% | u | 14% | 10% | -18% | 15µM*
O=C(O)C1=CC(O)C(O)[C@H](O)C1 (some centres not stated) | -14% | x | x | x | x | x
COc1cccc(-c2nnc(Nc3nc4c(F)cccc4s3)o2)c1 | x | 2.5µM* | u | x | x | x
Cc1cnc(Nc2ccc(N3CCN(C)CC3)cc2)nc1Nc1cccc(S(=O)(=O)NC(C)(C)C)c1 | -29% | x | x | x | x | x
Oc1ccc(NCc2ccccc2OCc2ccc(Cl)cc2)cc1 | i | u | -26% | 20µM* | u | u
COc1ccc(/C=C/C(=O)Nc2sc(C)c(C)c2C(=O)O)cc1 | i | 0.79µM* | 3.2µM* | -8% | -2% | 0%
CCOc1ccccc1N1CC(c2nc3ccccc3n2CCOc2ccc(C(C)(C)C)cc2)CC1=O (configuration not stated) | -8% | 20µM* | u | 13% | -21% | u
Cc1cc(-c2nc3ncccc3o2)ccc1N | x | u | 11µM* | x | x | x
Cc1csc2nc(-c3cccc(NC(=O)c4ccccc4F)c3)cn12 | i | 11µM* | u | u | u | 1%
COc1ccc(S(=O)(=O)NCC(c2ccco2)S(=O)(=O)c2cccs2)cc1OC (configuration not stated) | 6% | -1% | 2% | 20µM* | u | -2%
O=C(CSc1nncn2c1cc1occc12)Nc1ccc(F)c(Cl)c1 | 4% | -20% | 1% | -3% | -26% | -15%
Cc1cncn1CCc1nc2c3ccccc3nc(SCC(=O)Nc3cccc(Cl)c3)n2n1 | u | u | u | 28µM* | u | u
CN1CCN(CCCNC(=O)Cn2c(-c3cccs3)cc3ccccc32)CC1 | 14% | -5% | 1% | 12% | u | -8%
CCS(=O)(=O)c1ncc(Cl)c(C(=O)NCc2ccc(OC)cc2)n1 | u | 35% | u | 2.8µM* | 6.5µM* | 3.7µM*
CCN1CCN(c2cc(C)c3cc(NC(=O)c4cc(OC)c(OC)c(OC)c4)ccc3n2)CC1 | -2% | 15% | -8% | -19% | -2% | u
